Laboratory results published in paper PMC5540273 (PLoS ONE, 2017).

tested on: MAPKAPK2; details: concentration: 1 μM, replicates: in singlicate; n = 1
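Further: KINOMEscan kinase panel screen.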

Structure (SMILES)	%Inh [%]
COc1ccc(Nc2nccc(NCCNC(=O)c3cc4ccccc4s3)n2)cc1 [GSK1379896]	2
Clc1ccc(-c2nn3ncccc3c2-c2ccnc(Nc3ccc4c(c3)OCCO4)n2)cc1 [GW829116]	0
O=C(Nc1cccc(-c2nn3ncccc3c2-c2ccnc(Nc3ccccc3)n2)c1)c1c(F)cccc1F [GSK198271]	24
Nc1ncc(-c2ccc3nccc(-c4ccncc4)c3c2)cc1S(=O)(=O)N1CCOCC1 [GSK1627798]	14
Cl.c1ccc(-c2ccc3c(Nc4ccc5[nH]ccc5c4)ccnc3c2)nc1 [GW440138]	9
COc1cccc(C2=C(Nc3ccc(Cl)c(C(=O)O)c3)C(=O)NC2=O)c1 [SB-390769]	26
O=C(Nc1n[nH]c2cc(-c3ccoc3)ccc12)C1CC1 [SB-738481]	0
CCS(=O)(=O)c1ccc(OC)c(Nc2nccc(-c3c(-c4cccc(NC(=O)c5c(F)cccc5F)c4)nn4ncccc34)n2)c1 [GSK326180]	34
CN(c1ccc(NC(=O)Nc2cc(C(F)(F)F)ccc2F)cc1)c1ccnc(Nc2ccc(S(N)(=O)=O)cc2)n1 [GW809893]	0
Oc1cc(Nc2ccnc3cc(I)ccc23)ccc1F [GW552771]	24
CC(=O)N1CCN(c2ccc(Nc3nccc(-c4sc(C(C)C)nc4-c4cccc(NS(=O)(=O)c5cccc(Cl)c5)c4)n3)cn2)CC1 [GSK1660437]	19
Cn1cc(-c2ccc3c(c2)CCN3C(=O)Cc2cccc(Cl)c2)c2c(N)ncnc21 [GSK2606590]	19
COc1ccc(-c2coc3ccc(-c4nnc(SCc5ccc(OC)c(C(F)(F)F)c5)o4)cc23)cc1	0
CC(C)c1nc(-c2cccc(NS(=O)(=O)c3c(F)cccc3F)c2F)c(-c2ccnc(Nc3ccc(N4CCOCC4)nc3)n2)s1 [GSK2008607]	0
Cn1cc(-c2ccc3c(c2)CCN3C(=O)Cc2cccc(F)c2)c2c(N)ncnc21 [GSK2603358]	31
COc1cc2c(cc1OCCN1CCNCC1)ncc1c3ccc(C#N)cc3[nH]c21	0
Cc1ccc(S(=O)(=O)Nc2ccc(Nc3nccc(Nc4cccc5[nH]ncc45)n3)cc2)cc1 [GSK581271]	0
Cc1ccc(C)c(NC(=O)NC2CCN(c3ccnc(Nc4ccc(F)cc4)n3)C2)c1 (stereo not shown) [GSK1379720]	23
CN1CCN(Cc2cccc(-c3ccc4c(Nc5ccc(Oc6ccccc6)cc5)ccnc4c3)c2)CC1 [GW578342]	3

Structure (SMILES)	%Inh [%]
COc1cc(Nc2nccc(-c3c(-c4cccc(NC(=O)c5c(F)cccc5F)c4)nn4ccccc34)n2)cc(OC)c1OC [GSK323521]	24
Cc1cccc(Nc2nc(N[C@H]3CCNC3)ncc2C(N)=O)c1.Cl [GSK2197149]	0
Nc1n[nH]c2cnc(-c3ccccc3)cc12 [SB-642124]	20
Cc1occc1-c1ncc(OC[C@@H](N)Cc2c[nH]c3ccccc23)cc1-c1ccc2[nH]nc(C)c2c1.O=C(O)C(F)(F)F [GSK682037]	0
CSc1cccc2c(-c3ccncn3)c(-c3ccc(F)cc3)nn12 [GW514786]	67
C[C@@H]1CC[C@@H](C(=O)Nc2ccccc2)CN1c1cc(-c2ccc3c(N)n[nH]c3c2)nc(N)n1 [GSK2286062]	0
CN(C)Cc1ccc(-c2ccc3c(Nc4ccc(Oc5ccccn5)cc4)ccnc3c2)o1 [GW567148]	3
COc1cc(Nc2ncc3c(C)nc(-c4cc5ccccc5[nH]4)n3n2)cc(OC)c1OC [GW869516]	0
Cn1cc(-c2[nH]c3cc(NC(=O)[C@H](N)C4CCCCC4)cc4c3c2C=NNC4=O)cn1	0
FC(F)(F)c1ccc(/C=C/c2cncnc2Nc2ccc3[nH]c(Cc4ccccc4)nc3c2)cc1 [GW709199]	3
CCCCc1nn2ncccc2c1-c1ccnc(Nc2ccc(N3CCN(C)CC3)cc2)n1 [GW684941]	0
COCCOCCOc1cc2ncc3c4ccc(C#N)cc4[nH]c3c2cc1OC	0
COc1cccc(-c2ccc3c(NC(=O)C4CC4)n[nH]c3n2)c1 [SB-710903]	16
COc1cc(Nc2nccc(N3CCC(NC(=O)c4cc5ccccc5s4)C3)n2)cc(OC)c1OC (stereo not shown) [GSK1379760]	0
COC(=O)Nc1nc2cc(Oc3ccc(NC(=O)Nc4cc(C(F)(F)F)ccc4F)cn3)ccc2[nH]1.Cl.Cl [GW681170]	0
COc1cc(Nc2nccc(N3CCC(NC(=O)Nc4cccc(C(C)=O)c4)C3)n2)cc(OC)c1OC (stereo not shown) [GSK1379753]	0
c1ccc(-c2cnc3nccnn23)cc1 [AH20685]	0
CN1CCN(CCCNc2nccc(-c3c(-c4ccc(F)cc4)nn4cc(C(F)(F)F)ccc34)n2)CC1 [GW621581]	5
